For 40 compounds, growth results are on record in PubChem BioAssay (NCI).

Each structure is given as a SMILES string. About 83,000 compounds went through this panel and 20% of them were active in at least one assay; those are over-represented in the sample as a whole.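 48-hour exposure, single concentration, 96-well plates; percent growth endpoint where 0 means no net growth. Active: below 10.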 Calls of active or inactive are those of the source.

The test has as its system KM12 colon. Briefly: NCI-60 one-dose screen, 48 h (100 = growth as untreated, 0 = no growth, -100 = all killed). The conditions noted are these: 10 µM unless noted. As to the method:
Growth inhibition of the KM12 human tumor cell line is measured as a screen for anti-cancer activity. Cells are grown in 96 well plates and exposed to the test compound for 48 hours. Compounds are tested at a single concentration, which is 10^-5 M for most compounds. The reported endpoint is percent growth (GI% or GIPRCNT), where numbers from 0 - 100% represent growth inhibition, and numbers from -100% - 0 represent cell death. For example, a value of 40 represents 60% growth inhibition. A value of 0 means no net growth occurred over the course of the experiment. A value of -40 indicates 40% of cells at the beginning of the experiment died by the end of the experiment. A value of -100 means all cells are dead at the end of the experiment.
NCI-60 Human Tumor Cell Lines Screen was performed using the standard one-dose NCI protocol, which is described in more detail at https://dtp.cancer.gov/discovery_development/nci-60/default.htm.
Compounds with GIPRCNT values below 10 were considered active. Activity score was based on GIPRCNT using the following formula: […]
Score is 0 for GIPRCNT values of 100 or above, 50 for GIPRCNT values of 0, and 100 for GIPRCNT values of -100.
Consider `COc1cc(C2CC(c3ccc(Nc4ccnc5cc(Cl)ccc45)cc3)=NN2C=O)cc(OC)c1OC` (stereo not given), for which the growth is 68% (inactive).
With `C[C@H]1[C@H]2[C@H]3CC[C@@H]4[C@@]5(C)C/C(=C/c6cccnc6)C(=O)C(C)(C)[C@@H]5CC[C@@]4(C)[C@]3(C)CC[C@]23CO[C@]1(C)[C@@H](C(=O)/C=C\c1cccnc1)C3` the figure was -55.6% (active).
With `Cc1cc(NCc2cc(Nc3ccnc4cc(Cl)ccc34)ccc2F)nc(N2CCN(C)CC2)n1` the figure was 14.4% (inactive); with `COc1ccc2c(c1)O/C(=C\c1cccc(OCC(=O)Nc3nc(C)c(C)s3)c1)C2=O`, 1.92% (active).
Regarding `CCOC(=O)c1c(-c2ccc(Cl)cc2)c(C#N)c(=O)n(-c2ccccc2CC)c1N`, the growth was 79.1% (inactive).
With `COC(=O)c1c2c(c[n+]([O-])c1C)C(=O)C=CC2=O` the figure was 98.7% (inactive); with `CCOP(=O)(OCC)C1CP(=O)(c2ccccc2)CC(C)=C1Cl` (stereo not given), 109% (inactive).
For the compound `c1coc(-c2c3ccc(=[N+]4CCCCC4)cc-3oc3cc(N4CCCCC4)ccc23)c1`, the growth was -93.3% (active).
For `O=C(CSc1nccc(Nc2ccc(S(=O)(=O)Nc3nccs3)cc2)n1)c1ccc(F)cc1`, the growth is 106% (inactive).
With `Cn1ccc2c(c1=O)C(=O)c1nccc3c1c-2nc1ccccc13` the figure was -88.1% (active).
With `Cn1cc2c(c1)-c1nc(Nc3ccccc3)ncc1CC2` the figure was 11.9% (inactive).
With `COc1ccc(-c2csc(C3=C(O)CN(CCCN4CCCC4=O)C3=N)n2)cc1OC` the figure was 104% (inactive); with `CS(=O)(=O)c1ccc(Nc2nc(N[C@H]3CCCC[C@H]3N)nc3cc[nH]c(=O)c23)cc1`, 0.908% (active); with `CC1(C)CC[C@]2(C(=O)N3CCOCC3)CC[C@]3(C)C(=CC[C@@H]4[C@@]5(C)CC[C@H](OC(=O)c6cccnc6)C(C)(C)[C@@H]5CC[C@]43C)[C@@H]2C1`, 53.5% (inactive).
As to `CCOc1ccccc1-n1c(CN2CCN(C(=O)COc3ccc(CNCCCCCCN4C5CCCC4CC(OC(=O)Nc4cc(C)ccc4OC)C5)cc3)CC2)nc2ccccc2c1=O` (stereo not given), the growth is -87.2% (active).
With `Cc1c(C(=O)OC(=NC2CCCCC2)NC2CCCCC2)sc2c1c(=O)nc1c(C#N)n[nH]n12` the figure was 110% (inactive); with `Cc1cc(NCc2cc(Nc3ccnc4cc(Cl)ccc34)ccc2F)nc(N2CCN(c3ccccc3)CC2)n1`, 69.2% (inactive).
Consider `COc1ccc(-c2nc(SCCC(C)C)nc(N/N=C\c3cccc([N+](=O)[O-])c3)c2C#N)cc1`, for which the growth was 27.1% (inactive).
With `COc1cc(CCC[P+](c2ccccc2)(c2ccccc2)c2ccccc2)cc2c1OCO2` the figure was 10.7% (inactive); with `COc1ccc(Nc2nnc(SCc3ccccc3F)s2)cc1`, 94.6% (inactive); with `Cc1ccc(NS(=O)(=O)c2ccc3c(c2)C2OCCC2C(c2ccc(C(=O)C(C)C)cc2)N3)cc1C` (stereo not given), 36.5% (inactive).
With `NC(N)=NN=C(c1ccccc1)c1ccccc1` the figure was 32.5% (inactive).
For `CC(=O)n1c(-c2ccc(Cl)cc2)nc2c(c1=O)C(c1ccc(Cl)cc1)c1sc3c(Cl)cccc3c1O2` (stereo not given), the growth was -17.4% (active).
With `CCSC1=NC2C(N(CC)C(=O)N2CC)N1/N=C/C=C/c1ccccc1[N+](=O)[O-]` (stereo not given) the figure was 10.1% (inactive); with `CCOC(=O)c1csc(NC(=O)COc2cccc(/C=C3\Oc4cc(OC)ccc4C3=O)c2)n1`, 83.9% (inactive).
With `c1ccc2cc3nc4cc5ccccc5cc4nc3cc2c1`, the growth was 85.4% (inactive).
`O=C1Nc2ccccc2/C1=C/c1cn(C(=O)c2ccc(Cl)cc2)c2ccccc12`: the growth was 40.9% (inactive).
With `Cc1cc(/C=C\c2ccc3ccccc3[n+]2C)c(O)c2ncccc12`, the growth is 13.7% (inactive).
With `CCCCOc1nc2ccccc2cc1C1CNC(=O)c2ccccc2N1` (stereo not given) the figure was 23.9% (inactive).
With `CN(C)CCCn1c(=O)c2ccccc2c2ccccc21` the figure was 75.8% (inactive); with `O=C1/C(=C/c2ccc(F)cc2)C=C(c2ccccc2)N1CCc1ccccc1`, 62.2% (inactive); with `O=c1ccn2nc3ccccc3c2[nH]1`, 112% (inactive).
With `COc1ccccc1NC(=O)N/C(N)=N/c1nc2ccccc2s1` the figure was 10.4% (inactive).
Take `Cc1nn(-c2ccccc2)c(Oc2ccc(Cl)cc2)c1/C=N\N=c1/sc2ccccc2n1C`: the growth is 94.6% (inactive).
On to `C=C(C)[C@@H]1CC[C@]2(C(=O)NC3CCCCC3)CC[C@]3(C)[C@H](CC[C@@H]4[C@@]5(C)CCCNC(C)(C)[C@@H]5CC[C@]43C)[C@@H]12`, for which the growth is 16.7% (inactive).
With `C=C(C)[C@@H]1CC=C2c3sc(-c4ccc(C)cc4)nc3C[C@@H](C)[C@]2(C)C1` the figure was 101% (inactive).
With `Cc1cccc(Cc2cnc(NC(=O)/C=C/c3ccco3)s2)c1` the figure was 13.3% (inactive).
Take `Cc1cc(NCCCCNc2ccnc3cc(Cl)ccc23)nc(Nc2ccc(C(=O)N3CCCCC3)cc2)n1`: the growth was 25.8% (inactive).
With `COc1ccc(C2=NN(C(=O)c3cc(OC)c(OC)c(OC)c3)C(c3ccc(Cl)cc3)C2)cc1OC` (stereo not given) the figure was 15.9% (inactive).
With `O=C1/C(=C\c2cccnc2)SC(=S)N1CCc1ccc(O)cc1` the figure was -3.09% (active).
